Experiments:
Test in all cases: DAPPL (digital affinity profiling via proximity ligation, sequencing); 10 mM Tris-HCl pH 7.5, 50 mM NaCl, 1 mM DTT, 4% glycerol, room temperature, 30 min; GST-TFs on glutathione beads, 16-mer random dsDNA library, 0.1% formaldehyde crosslink after washing; high values mean tight binding
FEV = target: T1, FEV (Homo sapiens, UniProt Q99581 1-238); settings: protein: recombinant; tags: N-terminal GST; dsDNA, one strand shown
T1 sequence: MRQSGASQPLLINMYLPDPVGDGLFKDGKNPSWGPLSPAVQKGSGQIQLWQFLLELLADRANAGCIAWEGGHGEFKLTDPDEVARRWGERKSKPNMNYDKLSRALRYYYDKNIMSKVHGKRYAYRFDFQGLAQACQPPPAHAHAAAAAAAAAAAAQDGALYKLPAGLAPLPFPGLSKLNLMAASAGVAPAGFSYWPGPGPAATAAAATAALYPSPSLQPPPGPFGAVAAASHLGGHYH
In short: (§1)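 Binding signal is each hexamer's read frequency for a factor divided by its frequency in the tag-only sample. The factors were GST-fused human transcription factors from yeast, captured on glutathione beads, DNA-barcoded and pooled with that sample. Pools were incubated with 200 nmole of a random double-stranded 16-mer DNA library in Tris/NaCl/DTT/glycerol buffer at room temperature for 30 min, then washed, crosslinked with 0.1% formaldehyde, proximity-ligated with BsaI/T4 ligase (1 h, 37 °C), PCR-amplified and sequenced on an Illumina NextSeq500.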

ETV5 = ETV5 (Homo sapiens, UniProt P41161 1-510); settings: protein: recombinant; tags: N-terminal GST; dsDNA, one strand shown
Chain of ETV5 (P41161 whole entry): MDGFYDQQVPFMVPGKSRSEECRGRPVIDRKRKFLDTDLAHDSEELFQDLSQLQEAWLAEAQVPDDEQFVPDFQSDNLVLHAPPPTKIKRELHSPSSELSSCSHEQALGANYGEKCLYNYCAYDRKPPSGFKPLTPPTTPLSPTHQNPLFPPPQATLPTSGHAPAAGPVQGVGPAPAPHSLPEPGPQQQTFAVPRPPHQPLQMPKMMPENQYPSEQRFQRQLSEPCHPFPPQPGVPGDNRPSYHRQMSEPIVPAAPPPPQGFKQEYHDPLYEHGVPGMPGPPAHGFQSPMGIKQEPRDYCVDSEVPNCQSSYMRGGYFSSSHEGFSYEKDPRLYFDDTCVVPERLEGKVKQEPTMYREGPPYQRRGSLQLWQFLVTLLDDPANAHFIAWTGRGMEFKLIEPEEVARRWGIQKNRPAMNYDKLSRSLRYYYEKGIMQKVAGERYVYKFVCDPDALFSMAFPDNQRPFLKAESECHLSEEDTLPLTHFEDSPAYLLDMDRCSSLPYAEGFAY
In short: as §1

HSF1 = HSF1 (Homo sapiens, UniProt Q00613 1-529); settings: protein: recombinant; tags: N-terminal GST; chain copies: 3; dsDNA, one strand shown
Chain of HSF1 (Q00613 whole entry): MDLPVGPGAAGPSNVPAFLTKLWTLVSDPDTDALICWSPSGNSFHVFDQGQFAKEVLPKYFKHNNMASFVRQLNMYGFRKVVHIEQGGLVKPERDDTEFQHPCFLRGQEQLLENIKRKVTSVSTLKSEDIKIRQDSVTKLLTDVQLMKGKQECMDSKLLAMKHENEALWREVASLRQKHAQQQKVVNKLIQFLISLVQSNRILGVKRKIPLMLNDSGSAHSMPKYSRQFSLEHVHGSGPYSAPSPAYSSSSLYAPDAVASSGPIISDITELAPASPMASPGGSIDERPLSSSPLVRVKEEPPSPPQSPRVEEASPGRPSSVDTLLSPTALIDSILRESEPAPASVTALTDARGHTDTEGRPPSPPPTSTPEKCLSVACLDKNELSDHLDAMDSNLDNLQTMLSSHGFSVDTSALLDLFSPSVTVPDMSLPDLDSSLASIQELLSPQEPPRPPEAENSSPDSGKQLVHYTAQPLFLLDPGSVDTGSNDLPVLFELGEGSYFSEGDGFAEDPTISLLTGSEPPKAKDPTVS
In short: as §1

SPIC = target: T2, SPIC (Homo sapiens, UniProt Q8N5J4 1-248); settings: protein: recombinant; tags: N-terminal GST; dsDNA, one strand shown
T2 sequence: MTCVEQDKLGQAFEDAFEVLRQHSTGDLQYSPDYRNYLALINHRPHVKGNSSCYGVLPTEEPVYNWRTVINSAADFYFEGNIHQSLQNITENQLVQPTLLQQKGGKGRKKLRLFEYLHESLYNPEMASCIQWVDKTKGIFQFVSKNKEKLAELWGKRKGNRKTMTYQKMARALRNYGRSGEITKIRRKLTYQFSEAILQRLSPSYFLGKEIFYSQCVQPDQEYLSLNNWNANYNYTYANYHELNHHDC
In short: as §1

ELF4 = ELF4 (Homo sapiens, UniProt Q99607 1-663); settings: protein: recombinant; tags: N-terminal GST; dsDNA, one strand shown
Chain of ELF4 (Q99607 whole entry): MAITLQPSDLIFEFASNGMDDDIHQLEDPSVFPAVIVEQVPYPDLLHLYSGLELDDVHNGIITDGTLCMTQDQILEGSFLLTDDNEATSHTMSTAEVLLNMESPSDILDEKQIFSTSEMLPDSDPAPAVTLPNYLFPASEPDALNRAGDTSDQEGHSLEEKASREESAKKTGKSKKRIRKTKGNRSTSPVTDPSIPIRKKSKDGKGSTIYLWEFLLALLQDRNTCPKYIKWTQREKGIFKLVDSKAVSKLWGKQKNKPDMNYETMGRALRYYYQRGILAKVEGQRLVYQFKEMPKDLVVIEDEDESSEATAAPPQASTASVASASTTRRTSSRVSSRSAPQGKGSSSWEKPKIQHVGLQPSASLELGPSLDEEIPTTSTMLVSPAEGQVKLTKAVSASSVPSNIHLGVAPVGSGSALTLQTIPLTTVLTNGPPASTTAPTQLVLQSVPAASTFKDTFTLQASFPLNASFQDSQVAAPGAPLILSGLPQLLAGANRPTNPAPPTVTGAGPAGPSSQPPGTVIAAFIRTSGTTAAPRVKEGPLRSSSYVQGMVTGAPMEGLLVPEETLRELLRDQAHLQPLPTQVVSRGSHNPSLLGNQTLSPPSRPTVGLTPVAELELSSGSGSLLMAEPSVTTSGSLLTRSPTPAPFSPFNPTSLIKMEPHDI
In short: as §1

ELK4 = target: T3, ELK4 (Homo sapiens, UniProt P28324-2 1-405); settings: protein: recombinant; tags: N-terminal GST; dsDNA, one strand shown
T3 sequence: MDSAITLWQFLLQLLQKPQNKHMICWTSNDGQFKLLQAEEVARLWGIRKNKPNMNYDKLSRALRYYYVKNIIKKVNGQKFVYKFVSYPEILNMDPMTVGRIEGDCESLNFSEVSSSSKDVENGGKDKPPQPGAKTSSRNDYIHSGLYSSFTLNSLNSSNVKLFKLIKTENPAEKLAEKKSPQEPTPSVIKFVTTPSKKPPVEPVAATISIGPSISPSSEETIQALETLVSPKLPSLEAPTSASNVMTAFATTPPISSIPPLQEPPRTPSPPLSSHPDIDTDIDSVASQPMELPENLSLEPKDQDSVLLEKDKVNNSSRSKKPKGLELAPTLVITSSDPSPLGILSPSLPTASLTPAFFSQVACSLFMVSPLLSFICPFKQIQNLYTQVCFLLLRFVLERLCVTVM
In short: as §1

ETV2 = target: T4, ETV2 (Homo sapiens, UniProt O00321 1-342); settings: protein: recombinant; tags: N-terminal GST; dsDNA, one strand shown
T4 sequence: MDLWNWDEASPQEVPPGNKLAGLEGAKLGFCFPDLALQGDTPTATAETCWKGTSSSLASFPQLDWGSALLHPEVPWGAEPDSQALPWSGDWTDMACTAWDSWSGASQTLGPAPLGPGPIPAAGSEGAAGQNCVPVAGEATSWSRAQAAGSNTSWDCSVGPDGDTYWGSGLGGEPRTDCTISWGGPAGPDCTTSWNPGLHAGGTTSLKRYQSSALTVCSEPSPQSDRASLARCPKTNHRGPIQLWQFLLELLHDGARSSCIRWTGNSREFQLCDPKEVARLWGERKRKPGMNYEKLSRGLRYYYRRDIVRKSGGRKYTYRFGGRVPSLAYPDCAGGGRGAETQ
In short: as §1

ELF3 = target: T5, ELF3 (Homo sapiens, UniProt P78545 1-371); settings: protein: recombinant; tags: N-terminal GST; dsDNA, one strand shown
T5 sequence: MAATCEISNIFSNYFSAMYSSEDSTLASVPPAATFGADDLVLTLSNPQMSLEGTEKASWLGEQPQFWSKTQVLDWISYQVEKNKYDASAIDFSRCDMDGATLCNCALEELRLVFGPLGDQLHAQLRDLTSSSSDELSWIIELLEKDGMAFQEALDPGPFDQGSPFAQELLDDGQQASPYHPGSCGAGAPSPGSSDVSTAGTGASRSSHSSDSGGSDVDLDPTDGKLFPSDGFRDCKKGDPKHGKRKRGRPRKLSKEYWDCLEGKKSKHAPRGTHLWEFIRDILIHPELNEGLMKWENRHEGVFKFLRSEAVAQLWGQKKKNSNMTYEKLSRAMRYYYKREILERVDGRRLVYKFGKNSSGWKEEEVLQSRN
In short: as §1

ETV1 = ETV1 (Homo sapiens, UniProt P50549 1-477); settings: protein: recombinant; tags: N-terminal GST; dsDNA, one strand shown
Chain of ETV1 (P50549 whole entry): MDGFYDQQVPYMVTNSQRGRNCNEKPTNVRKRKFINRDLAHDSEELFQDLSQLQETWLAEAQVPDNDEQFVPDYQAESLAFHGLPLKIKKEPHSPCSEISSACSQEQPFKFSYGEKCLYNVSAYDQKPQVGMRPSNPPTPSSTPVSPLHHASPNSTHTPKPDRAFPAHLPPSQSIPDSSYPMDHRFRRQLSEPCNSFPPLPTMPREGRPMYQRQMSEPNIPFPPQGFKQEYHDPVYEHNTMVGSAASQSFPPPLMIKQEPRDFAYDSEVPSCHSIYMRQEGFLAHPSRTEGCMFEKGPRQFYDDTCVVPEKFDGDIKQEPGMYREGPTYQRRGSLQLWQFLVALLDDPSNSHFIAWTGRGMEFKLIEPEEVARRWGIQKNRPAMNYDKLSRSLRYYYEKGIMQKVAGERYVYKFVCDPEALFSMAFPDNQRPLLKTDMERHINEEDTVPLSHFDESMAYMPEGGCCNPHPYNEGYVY
In short: as §1

Row | Sequence | binding signal (FEV) | binding signal (ETV5) | binding signal (HSF1) | binding signal (SPIC) | binding signal (ELF4) | binding signal (ELK4) | binding signal (ETV2) | binding signal (ELF3) | binding signal (ETV1)
1 | GCACGA | 1.09 fold enrichment (6-mer frequency, TF over GST control) | 1.15 fold enrichment (6-mer frequency, TF over GST control) | 1.04 fold enrichment (6-mer frequency, TF over GST control) | 1.18 fold enrichment (6-mer frequency, TF over GST control) | 1.1 fold enrichment (6-mer frequency, TF over GST control) | 1.13 fold enrichment (6-mer frequency, TF over GST control) | 1.31 fold enrichment (6-mer frequency, TF over GST control) | 1.16 fold enrichment (6-mer frequency, TF over GST control) | 1.05 fold enrichment (6-mer frequency, TF over GST control)
2 | CTCGGT | 1.01 fold enrichment (6-mer frequency, TF over GST control) | 1.1 fold enrichment (6-mer frequency, TF over GST control) | 1.04 fold enrichment (6-mer frequency, TF over GST control) | 1.06 fold enrichment (6-mer frequency, TF over GST control) | 1.09 fold enrichment (6-mer frequency, TF over GST control) | 1.12 fold enrichment (6-mer frequency, TF over GST control) | 1.19 fold enrichment (6-mer frequency, TF over GST control) | 1.16 fold enrichment (6-mer frequency, TF over GST control) | 1.15 fold enrichment (6-mer frequency, TF over GST control)
3 | GGAACT | 1.72 fold enrichment (6-mer frequency, TF over GST control) | 1.96 fold enrichment (6-mer frequency, TF over GST control) | 1.31 fold enrichment (6-mer frequency, TF over GST control) | 2.08 fold enrichment (6-mer frequency, TF over GST control) | 1.55 fold enrichment (6-mer frequency, TF over GST control) | 1.49 fold enrichment (6-mer frequency, TF over GST control) | 1.89 fold enrichment (6-mer frequency, TF over GST control) | 1.87 fold enrichment (6-mer frequency, TF over GST control) | 2.03 fold enrichment (6-mer frequency, TF over GST control)
4 | TGTACG | 1.2 fold enrichment (6-mer frequency, TF over GST control) | 1.23 fold enrichment (6-mer frequency, TF over GST control) | 1.01 fold enrichment (6-mer frequency, TF over GST control) | 1.23 fold enrichment (6-mer frequency, TF over GST control) | 1.2 fold enrichment (6-mer frequency, TF over GST control) | 1.34 fold enrichment (6-mer frequency, TF over GST control) | 1.13 fold enrichment (6-mer frequency, TF over GST control) | 1.13 fold enrichment (6-mer frequency, TF over GST control) | 1.24 fold enrichment (6-mer frequency, TF over GST control)
5 | CTGCCG | 1.35 fold enrichment (6-mer frequency, TF over GST control) | 1.36 fold enrichment (6-mer frequency, TF over GST control) | 1.04 fold enrichment (6-mer frequency, TF over GST control) | 1.31 fold enrichment (6-mer frequency, TF over GST control) | 1.28 fold enrichment (6-mer frequency, TF over GST control) | 1.24 fold enrichment (6-mer frequency, TF over GST control) | 1.07 fold enrichment (6-mer frequency, TF over GST control) | 1.09 fold enrichment (6-mer frequency, TF over GST control) | 1.34 fold enrichment (6-mer frequency, TF over GST control)
6 | AGTTCC | 1.96 fold enrichment (6-mer frequency, TF over GST control) | 2.29 fold enrichment (6-mer frequency, TF over GST control) | 1.34 fold enrichment (6-mer frequency, TF over GST control) | 2.42 fold enrichment (6-mer frequency, TF over GST control) | 1.97 fold enrichment (6-mer frequency, TF over GST control) | 1.98 fold enrichment (6-mer frequency, TF over GST control) | 1.88 fold enrichment (6-mer frequency, TF over GST control) | 2.05 fold enrichment (6-mer frequency, TF over GST control) | 2.21 fold enrichment (6-mer frequency, TF over GST control)
7 | CATGAA | 1.03 fold enrichment (6-mer frequency, TF over GST control) | 1.07 fold enrichment (6-mer frequency, TF over GST control) | 1.05 fold enrichment (6-mer frequency, TF over GST control) | 1.16 fold enrichment (6-mer frequency, TF over GST control) | 1.1 fold enrichment (6-mer frequency, TF over GST control) | 1.11 fold enrichment (6-mer frequency, TF over GST control) | 1.06 fold enrichment (6-mer frequency, TF over GST control) | 1.15 fold enrichment (6-mer frequency, TF over GST control) | 1.08 fold enrichment (6-mer frequency, TF over GST control)
8 | GTCTTC | 1.34 fold enrichment (6-mer frequency, TF over GST control) | 1.31 fold enrichment (6-mer frequency, TF over GST control) | 1.17 fold enrichment (6-mer frequency, TF over GST control) | 1.18 fold enrichment (6-mer frequency, TF over GST control) | 1.23 fold enrichment (6-mer frequency, TF over GST control) | 1.14 fold enrichment (6-mer frequency, TF over GST control) | 1.22 fold enrichment (6-mer frequency, TF over GST control) | 1.46 fold enrichment (6-mer frequency, TF over GST control) | 1.29 fold enrichment (6-mer frequency, TF over GST control)
9 | ACTGGC | 1.11 fold enrichment (6-mer frequency, TF over GST control) | 1.11 fold enrichment (6-mer frequency, TF over GST control) | 1.07 fold enrichment (6-mer frequency, TF over GST control) | 1.28 fold enrichment (6-mer frequency, TF over GST control) | 1.16 fold enrichment (6-mer frequency, TF over GST control) | 1.25 fold enrichment (6-mer frequency, TF over GST control) | 1.11 fold enrichment (6-mer frequency, TF over GST control) | 1.1 fold enrichment (6-mer frequency, TF over GST control) | 1.11 fold enrichment (6-mer frequency, TF over GST control)
10 | CACGCG | 1.16 fold enrichment (6-mer frequency, TF over GST control) | 1.04 fold enrichment (6-mer frequency, TF over GST control) | 1.1 fold enrichment (6-mer frequency, TF over GST control) | 1.29 fold enrichment (6-mer frequency, TF over GST control) | 1.2 fold enrichment (6-mer frequency, TF over GST control) | 1.24 fold enrichment (6-mer frequency, TF over GST control) | 1.18 fold enrichment (6-mer frequency, TF over GST control) | 1.08 fold enrichment (6-mer frequency, TF over GST control) | 1.09 fold enrichment (6-mer frequency, TF over GST control)
11 | CAGGAA | 1.51 fold enrichment (6-mer frequency, TF over GST control) | 1.79 fold enrichment (6-mer frequency, TF over GST control) | 1.04 fold enrichment (6-mer frequency, TF over GST control) | 1.65 fold enrichment (6-mer frequency, TF over GST control) | 1.52 fold enrichment (6-mer frequency, TF over GST control) | 1.37 fold enrichment (6-mer frequency, TF over GST control) | 1.6 fold enrichment (6-mer frequency, TF over GST control) | 1.86 fold enrichment (6-mer frequency, TF over GST control) | 1.74 fold enrichment (6-mer frequency, TF over GST control)
12 | TGCCCG | 1.27 fold enrichment (6-mer frequency, TF over GST control) | 1.21 fold enrichment (6-mer frequency, TF over GST control) | 1.01 fold enrichment (6-mer frequency, TF over GST control) | 1.34 fold enrichment (6-mer frequency, TF over GST control) | 1.21 fold enrichment (6-mer frequency, TF over GST control) | 1.16 fold enrichment (6-mer frequency, TF over GST control) | 1.26 fold enrichment (6-mer frequency, TF over GST control) | 1.32 fold enrichment (6-mer frequency, TF over GST control) | 1.21 fold enrichment (6-mer frequency, TF over GST control)
13 | AAGGAA | 1.19 fold enrichment (6-mer frequency, TF over GST control) | 1.35 fold enrichment (6-mer frequency, TF over GST control) | 1.17 fold enrichment (6-mer frequency, TF over GST control) | 1.36 fold enrichment (6-mer frequency, TF over GST control) | 1.25 fold enrichment (6-mer frequency, TF over GST control) | 1.12 fold enrichment (6-mer frequency, TF over GST control) | 1.31 fold enrichment (6-mer frequency, TF over GST control) | 1.66 fold enrichment (6-mer frequency, TF over GST control) | 1.24 fold enrichment (6-mer frequency, TF over GST control)
14 | AATGGG | 1.25 fold enrichment (6-mer frequency, TF over GST control) | 1.28 fold enrichment (6-mer frequency, TF over GST control) | 1.02 fold enrichment (6-mer frequency, TF over GST control) | 1.26 fold enrichment (6-mer frequency, TF over GST control) | 1.16 fold enrichment (6-mer frequency, TF over GST control) | 1.27 fold enrichment (6-mer frequency, TF over GST control) | 1.22 fold enrichment (6-mer frequency, TF over GST control) | 1.13 fold enrichment (6-mer frequency, TF over GST control) | 1.21 fold enrichment (6-mer frequency, TF over GST control)
15 | ATGGTC | 1.36 fold enrichment (6-mer frequency, TF over GST control) | 1.57 fold enrichment (6-mer frequency, TF over GST control) | 1.01 fold enrichment (6-mer frequency, TF over GST control) | 1.63 fold enrichment (6-mer frequency, TF over GST control) | 1.59 fold enrichment (6-mer frequency, TF over GST control) | 1.38 fold enrichment (6-mer frequency, TF over GST control) | 1.47 fold enrichment (6-mer frequency, TF over GST control) | 1.48 fold enrichment (6-mer frequency, TF over GST control) | 1.41 fold enrichment (6-mer frequency, TF over GST control)

Source: article PMC7862700, “An all-to-all approach to the identification of sequence-specific readers for epigenetic DNA modifications on cytosine”
